Sampled rows, rich in hits. Any-hit rate of the full collection: about 2.2%.
IEC-6 tox = cytotoxicity in IEC-6 intestinal epithelial cells, primary screen, cytotoxicity control for KLF5 inhibitor project, cell-based, luminescence; IEC-6 cytotoxicity, luminescence viability; inhibition, % at 5 µM; actives 0.78% (n = 290,000); AID 1825, 2009
KLF5 inh = KLF5 expression inhibitors, primary screen, DLD-1 cells, luminescence; DLD-1 KLF5 promoter-luciferase reporter; inhibition, % at 5 µM; actives 0.23% (n = 290,000); AID 1700, 2009;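 active = inhibition above a per-plate limit of that plate's mean compound inhibition plus 3 SD, cut at about 60% in these data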;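 also: higher means less KLF5 promoter-driven luciferase light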
APP 5UTR inh = inhibitors of APP translation via 5'UTR reporter, primary screen, APP 5'UTR luciferase, SH-SY5Y cells. inhibition, % at 2 µM. AID 1285, 2008. actives 0.82% (n = 190,000). SH-SY5Y APP 5'UTR-luciferase reporter, luminescence;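 active = inhibition above a set limit, derived from the sample mean plus 3 SD, cut at about 45% in these data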
BaF3 tox = parental Ba/F3 cell viability inhibition, counter-screen for JAK2V617F inhibitor project, murine pro-B, CellTiter-Glo luminescence; CellTiter-Glo ATP luminescence; inhibition, % at 5.6 µM; actives 1.1% (n = 220,000);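 active = inhibition above a per-campaign cutoff, the mean inhibition of all tested compounds plus 3 SD, cut at about 27% in these data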
Ba/F3 V617F tox = reduced viability of JAK2V617F-dependent Ba/F3 cells, primary screen, JAK2V617F inhibitor project, cell-based, Ba/F3 EpoR-JAK2V617F, luminescence; inhibition, % at 5.6 µM; ATP luminescence; actives 1.1% (n = 220,000);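 active = inhibition above the campaign mean plus 3 SD over all tested compounds, cut at about 24% in these data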;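 also: cytokine-independent growth of Ba/F3 cells driven by EpoR plus mutant JAK2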
aSyn UTR inh = MLPCN primary screen, SNCA 5' untranslated region | alpha-synuclein 5'UTR reporter, inhibitor activity | inhibition, % (tested at 7.5 µM) | actives 0.82% (n = 300,000) | AID 1813, 2009; in the data active = inhibition above about 60%;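 also: H4 neuroglioblastoma cells stably carrying SNCA 5'UTR luciferase fusion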
IEC-6 cytotox cf = cytotoxic compounds in IEC-6 epithelial cells, confirmation, cytotoxicity control, cell-based, luminescence; shares compounds with IEC-6 tox; IEC-6 rat intestinal epithelial viability; inhibition, % at 5 µM; actives 63% (n = 1,900)
Each line names hits and unclear results; the compound was inactive in the other large screens (follow-up assays come after a bar, where shown). Rule as the data show it, unless noted: active = inhibition above about 22%; inactive = the rest.

COc1cc2nc(=S)n3[nH]c(CCn4nc(C)cc4C)nc3c2cc1OC	IEC-6 tox 53 | IEC-6 cytotox cf inactive
COC(=O)c1ccc(NC(=O)Cn2c(-c3nonc3N)nc3ccccc32)cc1	none
COc1ccc(S(=O)(=O)N(CCCN2CCCC2=O)Cc2cc3cc(C)c(C)cc3[nH]c2=O)cc1	none
CN(C)C1(CNC(=O)C2CCN(S(=O)(=O)c3cccc(C(F)(F)F)c3)CC2)CCCCC1	none (no result: APP 5UTR inh, BaF3 tox, Ba/F3 V617F tox)
CCC(CC)C(=O)c1c[nH]c(C(=O)O)c1	none
COCc1cc(C)nc2sc(C(=O)Nc3ccccc3OC)c(N)c12	none (no result: APP 5UTR inh, BaF3 tox, Ba/F3 V617F tox)
COc1ccc(C(C(=O)NC(C)(C)C)N(C(=O)CCC(=O)Nc2cc(C)on2)c2ccc(C)c(C)c2)cc1 (configuration not stated)	none (no result: APP 5UTR inh, BaF3 tox, Ba/F3 V617F tox)
O=C(Nc1ccc(-c2nc3ccccc3o2)cc1)C1CCCO1 (configuration not stated)	none
Cc1cnc(CNC(=O)c2ccc3oc(C(C)C)nc3c2)[nH]1	none (no result: APP 5UTR inh, BaF3 tox, Ba/F3 V617F tox)
Clc1cccc2c1Sc1ccccc1CC2N1CCNCC1 (configuration not stated)	IEC-6 tox 23.4 | IEC-6 cytotox cf inactive
CCC(=O)OCCNc1cc(Sc2nc3ccccc3[nH]2)c2nonc2c1[N+](=O)[O-]	IEC-6 tox 54, APP 5UTR inh 70 (no result: aSyn UTR inh) | IEC-6 cytotox cf inactive
CN1CCc2cc3c(c4c2[C@H]1[C@H](O)c1ccccc1-4)OCO3	IEC-6 tox 44, BaF3 tox 65, Ba/F3 V617F tox 65 | IEC-6 cytotox cf inactive
NS(=O)(=O)c1ccc(NC(=S)NNC(=O)c2ccc(Br)o2)cc1	none (no result: APP 5UTR inh, BaF3 tox, Ba/F3 V617F tox)
Cn1cnc(Sc2ncnc3nc[nH]c23)c1[N+](=O)[O-]	IEC-6 tox 39.2, BaF3 tox 36.4, Ba/F3 V617F tox 58.6 (no result: APP 5UTR inh) | IEC-6 cytotox cf 35.6
COc1ccc(CNC(=O)C2CCN(S(=O)(=O)c3ccc4c(c3)CC(C)N4C(C)=O)CC2)cc1 (configuration not stated)	none (no result: APP 5UTR inh, BaF3 tox, Ba/F3 V617F tox)
C#CC(=O)N(c1cc(OC)ccc1OC)C(C(=O)NC1CCCC1)c1cccs1 (configuration not stated)	IEC-6 tox 101.2, BaF3 tox 103.5, Ba/F3 V617F tox 102.3 | IEC-6 cytotox cf 94.9
CCOC(=O)c1cnc2ccc(OCC)cc2c1NCc1cccnc1	none
Cc1ccc(NC2Sc3ccccc3NC2=O)cc1Cl (configuration not stated)	none (no result: APP 5UTR inh)
Cc1ccc(C)c(Nc2cc(C)nc(-c3ccccc3O)n2)c1	IEC-6 tox 48 (no result: APP 5UTR inh, BaF3 tox, Ba/F3 V617F tox) | IEC-6 cytotox cf 27
Cc1cccc2c(N=O)c(O)[nH]c12	none (no result: APP 5UTR inh)
COC(=O)CCS(=O)(=O)c1nc(-c2ccccc2)cc(C(F)(F)F)n1	none
Cc1ccccc1-n1nc2c(c1NC(=O)C1CCCC1)CS(=O)(=O)C2	none (no result: APP 5UTR inh, BaF3 tox, Ba/F3 V617F tox)
Cc1ccc(NC(=S)NNC(=O)c2ccccc2OC(F)F)cc1	IEC-6 tox 28.0, BaF3 tox 41.4, Ba/F3 V617F tox 25.5 | IEC-6 cytotox cf inactive
COc1ccc(NC(=O)N2CCN(c3cccc(C(F)(F)F)c3)CC2)cc1	IEC-6 tox 23.5 | IEC-6 cytotox cf inactive
O=C(Nc1ccc(S(=O)(=O)N2CCCCCC2)cc1)c1[nH]ncc1[N+](=O)[O-]	IEC-6 tox 29, aSyn UTR inh 86 (no result: APP 5UTR inh, BaF3 tox, Ba/F3 V617F tox) | IEC-6 cytotox cf inactive
O=C(NCCCCNC(=O)c1ccc(Cl)s1)c1ccc(Cl)s1	none
Cn1c(N)c(C(=O)COC(=O)c2ccc([N+](=O)[O-])o2)c(=O)n(C)c1=O	none (no result: APP 5UTR inh)
Cc1cc(C)n(-c2nc3ccccc3c(=O)n2OCC(=O)OCc2ccccc2)n1	IEC-6 tox 57.6, APP 5UTR inh 51.4, aSyn UTR inh 62.0 | IEC-6 cytotox cf 30.2
CCOC(=O)N/N=C/c1c(C)nn(-c2cccc(C(F)(F)F)c2)c1Cl	IEC-6 tox 44.5, APP 5UTR inh 86.0, BaF3 tox 42.2, Ba/F3 V617F tox 66.9 | IEC-6 cytotox cf 53.5
Cc1cc(C)c(C)c(S(=O)(=O)NCc2cccnc2)c1C	none
O=C(Nc1nc(-c2ccccn2)cs1)c1ccc(Cl)s1	IEC-6 tox 45, APP 5UTR inh 77, aSyn UTR inh 68 | IEC-6 cytotox cf 75
CCOc1c(Br)cc(CNc2ccc3c(c2)OCCO3)cc1OC	IEC-6 tox 76, APP 5UTR inh 94, BaF3 tox 77, Ba/F3 V617F tox 80, aSyn UTR inh 97 | IEC-6 cytotox cf 54
CC(=O)c1ccc(Nc2cc(C)nc3ccccc23)cc1	IEC-6 tox 38.3 | IEC-6 cytotox cf 34.8
COCCOC(=O)c1c(NC(=O)COC(=O)Cc2cccc(OC)c2)sc(C(N)=O)c1C	none (no result: APP 5UTR inh, BaF3 tox, Ba/F3 V617F tox)
Cc1ccc(OCC(=O)NNC(=S)NC(=O)C2CC2)c(C)c1	IEC-6 tox 35.8 (no result: APP 5UTR inh, BaF3 tox, Ba/F3 V617F tox, aSyn UTR inh) | IEC-6 cytotox cf inactive
CN(C)c1ccc(-c2nn3c(-c4ccccc4Cl)nnc3s2)cc1	IEC-6 tox 35, APP 5UTR inh 90, aSyn UTR inh 82 | IEC-6 cytotox cf 57
C/C(=N\NC(=O)c1nnn(-c2nonc2N)c1-c1ccc2c(c1)OCO2)c1ccccc1	none (no result: APP 5UTR inh, BaF3 tox, Ba/F3 V617F tox)
Cn1ncc2c(O/N=C(\N)c3ccc(C(C)(C)C)cc3)ncnc21	IEC-6 tox 93, BaF3 tox 36, Ba/F3 V617F tox 75, aSyn UTR inh 104 (no result: APP 5UTR inh) | IEC-6 cytotox cf inactive
O=C(NCCN1CCOCC1)NC1(C(F)(F)F)Oc2ccccc2O1	none
CC(=O)Oc1ccc(C2C3=C(CC(C)(C)CC3=O)Nc3cc4c(cc32)OCCO4)cc1 (configuration not stated)	none
